Assay outcomes deposited in PubChem BioAssay by several laboratories.
PfHsp40 rescue – compounds rescuing yeast from Plasmodium falciparum HSP40 toxicity. AID 504582. S. cerevisiae expressing PfHsp40, growth rescue, ATP luminescence. 340,000 compounds, 0.68% hits. growth rescue, % at 12.5 µM; in the data active = growth rescue above about 28%, passing the limit was not always enough; inconclusive = no clear call, values can overlap the other calls;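 also: yeast W303a lacking pdr1 and pdr3 grown in galactose medium; growth measured after three days at 30 °C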
PrPC surface inh – inhibitors of human cell surface prion protein PrPC; TR-FRET read-out; inhibition, % at 13.8 µM; 370,000 compounds, 0.43% hits; AID 720596; in the data active = inhibition above about 24%
PrP UTR inh – suppresses PrP 5' UTR mRNA reporter expression | cell-based PrP 5' UTR mRNA reporter, plate reader | inhibition, % (no concentration beside the values) | 340,000 compounds, 0.35% hits; in the data active = inhibition above about 52%
PriA SSB inh – blocks PriA binding to SSB C-terminal tail; AID 1272365; 430,000 compounds, 0.6% hits; inhibition, % at 33 µM; AlphaScreen SSBct-PriA binding, biotinylated peptide; in the data active = inhibition mostly above about 37%, no sharp cut-off; inactive = mostly below about 20%
Yp Topo-I inh – Y. pestis Topo-I inhibition via cleavage products | Y. pestis Topo-I cleavage product accumulation, plate reader | activity, % at 10 µM | 360,000 compounds, 0.064% hits | AID 504884; in the data active = activity above about 50%, passing the limit was not always enough; inconclusive = no clear call, values can overlap the other calls
BJeLR viability – kills HRASV12-expressing BJeLR cells; BJeLR (HRASV12) viability, CellTiter-Glo ATP luminescence, 48 h; inhibition, % (concentration not given with the values); 300,000 compounds, 0.17% hits; in the data active = inhibition above about 50%; inconclusive = no clear call, values can overlap the other calls
PrP UTR cherry – prion 5' UTR mRNA inhibition, cherry-pick retest | cell-based prion protein 5' UTR reporter, plate reader | inhibition, % at 2.5 µM | 1,100 compounds, 48% hits | shares compounds with PrP UTR inh; in the data active = inhibition above about 54%; inconclusive = no clear call, values can overlap the other calls
Numbers stand for hits; . = inactive; ? = inconclusive; / = not tested or not shown. Sampled rows, rich in hits. Any-hit rate of the full collection: about 1.7%.

SMILES	PfHsp40 rescue	PrPC surface inh	PrP UTR inh	PriA SSB inh	Yp Topo-I inh	BJeLR viability	PrP UTR cherry
CCOC(=O)C1(CCc2ccccc2)CCN(C(=O)CCn2cncn2)CC1	.	.	81	.	.	.	.
CC(C)COc1ccc(CNC(=S)NCc2ccccc2)cc1	51	.	.	.	.	.	/
Cc1ccccc1-c1nc(-c2ccccn2)no1	.	.	70.3	.	.	/	?
Cc1nn(-c2ccccc2Cl)c(Cl)c1/C=N/Nc1cccc(C(=O)O)c1	.	.	77	/	.	.	64
CN1CCN(C(=O)c2cc(COc3ccc(F)cc3Cl)on2)CC1c1ccccc1 (stereo not given)	138.7	.	.	.	.	.	/
Cc1c(Cl)cccc1Nc1n[nH]c(=S)s1	.	.	71.1	.	.	/	.
COc1ccc2c(=O)cc(-c3cccnc3)oc2c1OC	.	.	54	.	.	.	.
O=C(Nc1nc(CCC(=O)N2CCc3ccccc32)cs1)NC1CCCCC1	/	/	/	.	/	/	/
Cc1ccc(-c2noc(CCC(=O)Nc3ccc4c(c3)OCO4)n2)cc1	.	.	60	.	.	.	.
Cc1ccccc1N=Nc1c(N)n[nH]c1N	.	.	55	.	.	.	.
Cc1ccc(-c2cc(C(=O)N/N=C/c3c(C)nn(-c4ccccc4)c3C)[nH]n2)cc1	.	.	70	/	.	.	88
COc1ccc2c(c1)C(C)=CC(C)(C)N2S(=O)(=O)c1ccc(NC(C)=O)cc1	.	.	73	.	.	.	.
CCOc1ccccc1CNCCO	.	.	.	.	.	.	/
C[C@]12CC[C@H](O)C[C@H]1CC[C@@H]1[C@@H]2CC[C@]2(C)[C@@H](C3=CC(=O)OC3)CC[C@]12O	.	.	77	.	.	/	84
COc1ccc(Cl)cc1NC(=O)COC(=O)/C=C/c1c(C)nn(C2CCS(=O)(=O)C2)c1Cl (stereo not given)	.	.	.	.	.	.	/
CCCN1CCCc2cc(CCNC(=O)c3cccc(Cl)c3)ccc21	/	/	/	.	/	/	/
CC12CN3CCN(CC(C3)C1=N/N=C/c1cccc([N+](=O)[O-])c1)C2	/	/	/	.	/	/	/
O=C(NC(=S)Nc1cc([N+](=O)[O-])ccc1O)c1cccnc1	.	.	55.5	.	.	.	/
COCCN1CCCc2ccc(NS(=O)(=O)c3cccc(C)c3)cc21	/	/	/	.	/	/	/
COc1cc(C(=O)Nc2ccc(Cl)cc2C(=O)c2ccccc2)cc(OC)c1OC	/	/	/	.	/	/	/
CC1(C)Oc2cc3oc(-c4cc(O)cc(O)c4)cc3cc2CC1O (stereo not given)	.	.	71	.	.	.	?
Nc1ccc2c(c1)-c1ccc(F)cc1C2=O	.	.	81	.	.	/	.
O=C(CN1C(=O)COc2ccccc21)Nc1cccc(F)c1	/	/	/	.	/	/	/
Cn1c(O)c(C=NC2CCCCC2)c(=O)[nH]c1=S	.	.	53	.	.	.	.
O=C(NCCc1ccsc1)C1CC1	/	/	/	.	/	/	/
SMILES	PfHsp40 rescue	PrPC surface inh	PrP UTR inh	PriA SSB inh	Yp Topo-I inh	BJeLR viability	PrP UTR cherry
COc1cccc2c1C(=O)c1c(O)c3c(c(O)c1C2=O)C[C@@](O)(C(=O)CO)C[C@@H]3O[C@H]1C[C@H](N)[C@@H](O)[C@H](C)O1	.	/	74.7	45.8	.	74.1	87.4
O=C1CC(CN2CCOCC2)CN1 (stereo not given)	/	/	/	.	/	/	/
CCN(CC)c1ccc(NC(=O)c2cnn(CC)c2)cc1	.	.	.	.	.	.	/
Cc1ccc(Nc2nc(-c3c(C)nc4ncccn34)cs2)cc1	.	.	67	.	.	.	89
COc1ccc(OC)c2[nH]c(=O)c(CCNC(=O)COc3ccccc3)cc12	.	.	56.7	.	.	.	.
O=C(Cc1cc(-c2cc3ccccc3o2)on1)NCc1ccco1	/	/	/	.	/	/	/
O=C(CN1CC(=O)Nc2ccccc21)Nc1ccc(F)c(F)c1	42.6	.	.	.	.	.	/
Cc1ccccc1-n1ncc2c(C3CC3)nn(CC(=O)NC3CCCC3)c(=O)c21	/	/	/	.	/	/	/
COc1ccc(CC(=O)Nc2cccc(-c3csc(C)n3)c2)cc1	.	.	.	.	.	.	/
CCOc1ccc(OCCC(=O)OCC(=O)c2c(N)n(CC(C)C)c(=O)n(C)c2=O)cc1	/	.	/	/	.	/	/
O=C(Cn1cnc2c(sc3ccccc32)c1=O)N1CCN(c2ccccc2F)CC1	/	/	/	.	/	/	/
CCOc1ccc(-c2ccc(=O)n(CCCC(=O)Nc3ccccc3SC)n2)cc1	/	/	/	.	/	/	/
COc1cccc(-c2nc(C(N)=O)c3[nH]c(=O)n(-c4ccc(Cl)c(Cl)c4)c3n2)c1O	/	/	/	.	/	/	/
O=C(NCCO)C(=O)c1c(-c2ccc(Cl)cc2)cc2ccccn12	.	.	.	.	.	.	/
COc1ccc(C2NC3=C(CCC3)C3(C#N)C(OC)(OC)N=C(N)C23C#N)cc1 (stereo not given)	.	/	53	.	.	.	?
O=C(Cn1ccc2ccccc21)Nc1cccc(-c2cn3ccsc3n2)c1	/	/	/	.	/	/	/
CC(=O)O[C@H]1C[C@@H]2OC3C=C(C)CCC3(C)[C@@]1(C)[C@@]21CO1 (stereo not given in full)	/	88	72	.	.	/	59
CN(C)c1ccc(/C=N/N=C2/NC(=O)/C(=C/c3ccc([N+](=O)[O-])cc3)S2)cc1	.	.	63	/	.	/	.
CCOC(=O)C1=CN(Cc2cccc(I)c2)S(=O)(=O)N(C)C1C (stereo not given)	.	.	90	.	.	/	.
CCOC(=O)c1ccc(NC(=O)COc2ccccc2CNCCO)cc1	.	.	74	.	.	/	.
O=C(CSCc1ccccc1)N1CC[C@H](n2cc(-c3ccccc3)nn2)C1	/	/	/	.	/	/	/
COC(=O)c1cc(C(=O)N2CCN(c3cccc(Cl)c3)CC2)cc([N+](=O)[O-])c1	.	.	62.3	.	.	.	86.7
CC(C)(C)c1ccc(NC(=O)N2C3C=CCC2CC3)cc1 (stereo not given)	/	/	/	.	/	/	/
COc1ccc(-n2ncc3c(N4CCC(C)CC4)ncnc32)cc1	.	.	.	.	.	.	/
C[C@@]12CCC=C[C@H]1[C@H](c1ccc3ccccc3c1)N(Cc1ccccc1)C2=O	.	.	.	.	.	.	/
COc1ccc(-c2cc(-c3cccs3)c(C#N)c(SCC(=O)NCc3ccco3)n2)cc1	.	/	67.9	.	.	/	86.5
O=C(C1CCN(c2ccc(-c3cccs3)nn2)CC1)N1CCc2ccccc21	/	/	/	.	/	/	/
CCSc1ccccc1C(=O)Nc1nnc(-c2cc(C)n(C)n2)o1	/	/	/	.	/	/	/
Cc1ccc(Sc2cnc3ccccc3n2)cc1	.	.	87.7	.	.	.	.
